Measurements reported in PubChem BioAssay AID1979 (Broad Institute, 2009).
Out of some 300,000 compounds screened, about 1,700 (0.57%) were called active. About 2% were inconclusive and are not listed. Many of the other results were omitted from the sample, so actives are more common in it than they were. A number with no mark means an inactive call.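 How the source made its calls: active means growth inhibition above about 58% in most replicates (limit read from the data, passing the limit was not always enough); inconclusive means exactly half the replicates above a set limit; inactive means most replicates below a set limit.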

Assay: C. albicans growth inhibition with fluconazole, primary screen, CaCi-2 strain, Alamar Blue fluorescence (AID 1979);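 further: all wells also contain fluconazole at 8 µg/ml as a sub-toxic cotreatment; 0% = median of DMSO wells and 100% = median of geldanamycin control wells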
Conditions: C. albicans CaCi-2 (fluconazole-resistant clinical isolate) + fluconazole, 48 h, active compounds read high, concentration not given here

Compound | growth inhibition
CCCn1c(C)cc(/C=C(\C#N)C(=O)OCC(=O)N(C)c2c(N)n(Cc3ccccc3)c(=O)[nH]c2=O)c1C | -1.38%
NC(=O)C1CCN(C(=O)COc2ccc3c4c(c(=O)oc3c2)CCC4)CC1 | -1.66%
O=[N+]([O-])c1ccc(N/N=C/c2ccccc2)cc1 | -28.5%
O=C(NNC(=O)c1ccc(Cl)cc1Cl)c1cccs1 | -3.73%
O=C(N/N=C/c1ccc(O)c2ccccc12)c1cccnc1 | 11.5%
COc1ccc(-c2nnc(SCC(=O)Nc3cccnc3Cl)n2C)cc1 | 6.53%
O=C1c2ccccc2C(=O)c2c1cccc2N1CCN(C/C=C/c2ccccc2)CC1 | 8.05%
CCOc1ccc(-n2c(O)c(/C=N/Nc3nc(C)cc(C)n3)c3ccccc3c2=O)cc1 | 113% (active)
O=C(CC(c1ccccc1)c1cc(Cl)ccc1O)NCCN1CCOCC1 (stereo not drawn) | -8.66%
COc1ccc2oc(C(=O)OCC(=O)N(CC(C)C)c3c(N)n(Cc4ccccc4)c(=O)[nH]c3=O)c(C)c2c1 | 5.5%
Cc1ccc(CSCC(=O)N(C)CC(=O)Nc2cccc(F)c2)cc1 | -6.82%
COc1ccc(/C=N/Nc2ncnc3sc4c(c23)CCCC4)cc1O | 18.5%
CSc1ccccc1NC(=O)C(C)N1C(=O)c2ccccc2S1(=O)=O (stereo not drawn) | 2.61%
O=C(COC(=O)c1ncc(Cl)c(Cl)c1Cl)NC1CCS(=O)(=O)C1 (stereo not drawn) | -0.837%
CCOc1ccc(CCNC(=O)COC(=O)c2c(OC)cccc2OC)cc1OCC | 8.5%
O=C(O)C(c1ccccc1)N1C(=O)/C(=C\c2ccc(-c3cccc(Cl)c3)o2)SC1=S (stereo not drawn) | 37.9%
CCc1ccc(S(=O)(=O)N/N=C\c2ccc([N+](=O)[O-])o2)cc1 | 13.3%
CC1CC2=C(CC1/C=N/NC(N)=S)C(C)(C)CCC2 (stereo not drawn) | 26.2%
O=C(CSC1=NS(=O)(=O)c2cc(F)ccc2N1)Nc1ccccc1F | 5.53%
COc1cc(C(=O)OCC(=O)N(CC(C)C)C2CCS(=O)(=O)C2)ccc1OCC(C)C (stereo not drawn) | 5.68%
CC(=O)c1cnc(SCCN2C(=O)c3ccccc3C2=O)nc1C | -3.43%
Cc1nnc(N/N=C/C2CC=CCC2)[nH]c1=O (stereo not drawn) | -10.8%
Cc1ccn2c(=O)c(NC(=O)c3cccc4ccccc34)c(C)nc2c1 | 1.1%
COc1cc(/C=C/C(=O)O)cc(S(=O)(=O)Nc2ccccc2C(=O)NCCc2ccccc2)c1OC | -0.0595%

Compound | growth inhibition
COc1ccccc1OCc1ccc(C(=O)NC(C)c2ccccc2)o1 (stereo not drawn) | -11.7%
O=C(Nc1ccc(OC(F)(F)F)cc1)c1ccc2c(c1)no[n+]2[O-] | -3.65%
CN(/C(=N/S(=O)(=O)c1cccs1)c1ccccc1)c1ccc(O)cc1 | 117% (active)
CCOC(=O)C1=C(c2ccccc2)NC(=O)NC1c1cc(OC)c(OC)cc1OC (stereo not drawn) | 111% (active)
CCOC(=O)c1c(-c2ccccc2)oc2cc(Br)c(O)c(C=O)c12 | 99.6% (active)
COc1ccc(/C=N/NC(=O)c2cc(-c3cccc(C)c3)nc3ccccc23)cc1O | 34.6%
COc1ccc(C(=O)NNC(=S)NC(=O)c2ccccc2)cc1 | 96.8% (active)
O=C(NCC(=O)N(CC1CCCO1)C(C(=O)NC1CCCCC1)c1ccccc1)c1ccco1 (stereo not drawn) | 103% (active)
Cc1c(CCOC(=O)CC23CC4CC(CC(C)(C4)C2)C3)sc[n+]1Cc1ccc([N+](=O)[O-])cc1 | 93% (active)
CN(C(=O)COC(=O)CNC(=O)C12CC3CC(CC(C3)C1)C2)c1ccccc1 | -17.2%
CCN1C(=O)[C@H]2[C@@H](c3ccc(C)cc3)N3C(=O)N(c4cccc(Br)c4)C(=O)[C@@]3(CC)[C@H]2C1=O | -1.61%
Cc1cccc(NC(=O)CN2C(=O)c3ccccc3C2=O)c1C | -5.98%
COc1ccc(S(=O)(=O)NCCCc2ccccc2)cc1 | -3.19%
COc1ccc(NC(=O)CSc2nc(C)cs2)cc1 | 106% (active)
Cc1c(Cl)c([N+](=O)[O-])nn1Cc1ccc(C(=O)N/N=C\c2cc(Cl)ccc2O)o1 | 112% (active)
CN(C)CCNC(=O)c1[nH]nc2c1CCc1ccccc1-2 | -8.27%
COC(=O)Cc1cc(=O)n(-c2nc3ccccc3s2)[nH]1 | 93.5% (active)
CCN(CC(=O)Nc1cc(Cl)ccc1C)C(=O)CSCc1ccc(C)cc1 | -5.77%
COc1ccc(C(=O)OCC(=O)Nc2ccc3[nH]c(=O)[nH]c3c2)c(OC)c1OC | -6.2%
Cc1ccc(NS(=O)(=O)c2ccc(C)c(NC(=O)COc3ccc4ccccc4c3)c2)c(C)c1 | 31.8%
CC12CCC(C(=O)N(NC(=O)c3ccccc3O)C1=O)C2(C)C (stereo not drawn) | 107% (active)
Cc1ccccc1-n1c(SCC(=O)NCc2cccs2)nnc1-c1ccncc1 | 8.03%
COc1ccccc1C(=O)COC(=O)CSCC(=O)Nc1cc(C)on1 | 0.143%
COc1ccc(-c2cc(C(=O)NC(Cc3c[nH]c4ccccc34)C(=O)O)c(C)o2)cc1OC (stereo not drawn) | -7.28%

Compound | growth inhibition
O=C(Nc1cccc(-c2nc3ccccc3[nH]2)c1)c1ccc(C(=O)Nc2cccc(-c3nc4ccccc4[nH]3)c2)cc1 | -12.9%
Nc1nonc1-n1nnc(C(=O)N/N=C/c2cc(Br)ccc2O)c1CSC1=NCCS1 | 90.5% (active)
COc1ccccc1C(=O)NC(=O)COC(=O)c1ccco1 | 8.59%
Cc1nnc(N/N=C/c2ccccn2)[nH]c1=O | 102% (active)
CCOC(=O)c1c(-c2ccccc2)oc2ccc(OCC(N)=O)cc12 | 1.32%
COc1cc(/C=N/NC(=O)c2cc(-c3ccccc3C)nc3ccccc23)cc(OC)c1O | 32.7%
Cc1cccnc1NC(=O)Cn1c(=O)oc2ccccc21 | -0.441%
CCOC(=O)c1c(NC(=O)CN2C(=O)NC3(CCC(C)CC3)C2=O)sc(C)c1CC (stereo not drawn) | -6.28%
CC(C)Oc1ccc(CCC(=O)NNC(=S)NCc2ccccc2)cc1 | 1.53%
O=C(N/N=C/c1ccccn1)c1cccnc1 | 6.91%
COc1ccc(-n2nnnc2-c2nc3ccccc3s2)cc1 | -12.1%
Cc1ccc(SCC(=O)Nc2nncs2)cc1 | -2.98%
COc1ccccc1/C=N\Nc1cc(C)nc(-n2nc(C)cc2C)n1 | 2.71%
Nc1c(C(=O)Nc2ccc3c(c2)OCCO3)nnn1Cc1ccccc1 | 9.7%
CC1(C)CC(N2CCN(C(c3ccccc3)c3ccccc3)CC2)=CC(=[N+]2CCCCC2)C1 | 95.7% (active)
Cc1ccc(S(=O)(=O)NC(C)C(=O)NCc2ccc(Cl)cc2)cc1 (stereo not drawn) | -3.28%
CN(C)c1ccc(/C=N\S(=O)(=O)c2ccccc2)cc1 | -0.179%
Cc1ccc(NNC(=O)c2c(F)cccc2Cl)cc1Cl | 3.83%
COC(=O)c1cc(-c2cccs2)nc2ccccc12 | -7.15%
COc1cccc(C(=O)NNC(=O)/C=C/c2ccccc2)c1 | -14.4%
Cc1ccc(C)c(N2CCN(C(=O)Cn3ncn4cccc4c3=O)CC2)c1 | -9.35%
COc1cc(NS(=O)(=O)c2ccc3ccccc3c2)c2ncccc2c1 | 89.3% (active)
Cc1cccc(NC(=O)COC(=O)CCc2ccccc2)c1C | 0.193%
Cc1cc(C)nc(N/N=C/c2ccc([N+](=O)[O-])o2)n1 | 11.2%

Compound | growth inhibition
CCOc1ccc(-c2cc(C(=O)N/N=C/c3ccc(O)cc3)c3ccccc3n2)cc1 | 10.7%
Nc1cc(N)nc(SCc2cccc(F)c2)n1 | 93.5% (active)
CC(OC(=O)CCC(=O)c1ccccc1)C(=O)Nc1ccc(F)cc1 (stereo not drawn) | -2.1%
OC(CNCCc1ccc(Cl)cc1Cl)COc1ccccc1 (stereo not drawn) | 7.1%
CC(C)CN(C(=O)c1ccc2c(c1)OCO2)C1CCS(=O)(=O)C1 (stereo not drawn) | 3.11%
O=C(/C=C/c1ccco1)Nc1cccc(-c2nc3ccccc3[nH]2)c1 | 91.5% (active)
CC1CCC(NC(=O)CNC(=O)c2ccc3ccccc3c2)CC1 (stereo not drawn) | 4.42%
O=c1c2ccccc2ncn1CCCCOc1ccccc1F | 0.805%
COc1ccc(N(C(=O)CNC(=O)c2ccco2)C(C(=O)NCC2CCCO2)c2ccccc2)cc1Cl (stereo not drawn) | 7.7%
O=C(CCc1ccccc1)NNC(=O)c1ccc(Br)cc1 | 5.83%
Cc1ccc(OCCC(=O)OCC(=O)N2c3ccccc3NC(=O)C2(C)C)cc1 | -5.48%
C=CCn1c(CC(=O)Nc2cccc(OC)c2)nnc1SCC(=O)NC1CCCCC1 | 4.51%
CCOc1ccc(NC(=O)NNC(=O)c2ccc(Cl)cc2Cl)cc1 | 0.808%
Cc1cc(C(=O)OC(C)C(=O)NC2CCCCC2C)c(C)o1 (stereo not drawn) | -4.31%
CC1CN(C(=O)COC(=O)c2cccc(NS(=O)(=O)c3ccccc3)c2)CC(C)O1 (stereo not drawn) | 5.4%
CCOc1cc(/C=N/NC(=O)c2cccc(S(=O)(=O)N3CCOCC3)c2)ccc1OCC(=O)N(C)C | 3.22%
Cc1ccc(NNC(=O)c2cccs2)cc1Cl | 94.7% (active)
CCc1nnc(SCc2cccc(F)c2)nc1CC | -15.9%
O=C(NCCN1CCOCC1)Nc1cccc(Cl)c1 | 10.7%
NC(=O)COc1ccc2c3c(c(=O)oc2c1)CCCCC3 | 122% (active)
Cc1ccc(NN=C2C(=O)OC(C)(C)OC2=O)c(C)c1 | -5.58%
